Bioassay records deposited in PubChem BioAssay by National Center for Advancing Translational Sciences (NCATS).
Most compounds without a hit are left out; they make up all but 8.1% or so of the library.
Gal4-VP16 FLuc: Gal4-VP16 reporter inhibition counter-screen | AID 2546 | Potency, µM (top dose mostly 53.6 µM), for inactives: at the top dose activity, negative = inhibition, most hits filed as inhibitors | Drosophila S2 Gal4-VP16 UAS-luciferase, luminescence, 20 h | 3.5% of 310,000 active;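 also: Gal4-VP16 expression switched on by copper sulfate through the metallothionein promoter; % is scaled to controls: 0 for no effect and ±100 for the full control effect; nearly all actives have a fitted effect of over 50% in size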
Epigenetic derep: derepresses silenced GFP reporter in murine cells. murine LDR cells, GFP reporter derepression, 30 h. Potency, µM (doses to about 53.9 µM), for inactives: at the top dose GFP activation, most hits filed as activators. 0.2% of 280,000 active; also: % of control where 0% means no effect; nearly all actives have a fitted effect of over 60% in size
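Reporter derepression read as number of fluorescent GFP-positive objects, 20-120 um in size, counted by laser-scanning cytometer. Mouse LDR line with an epigenetically silenced CMV-GFP locus; compound incubation 30 h, 37 C.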
PINK1 expr mod: PINK1 expression modulation; 0.2% of 410,000 active; AID 624263; PINK1 immunofluorescence, high-content cytometry, 24 h; Potency, µM (doses to about 76.6 µM), for the others: at the top dose activation (PINK1 increase), usual class: activators; active = well fitted activation curve with a large enough effect; inconclusive = small, poorly fitted or top-dose-only effect; cell line not stated here; also: % of control where 0% means no effect; nearly all actives have a fitted effect of over 65% in size
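Stable cell line, 250 cells/well, 12 h attachment; compounds pinned at 5 concentrations, 24 h; CCCP control. Fixed with nuclear dye, primary antibodies 12 h at 10 degrees C, secondary plus cell stain; laser-scanning cytometer read.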
Sfp PPTase inh: blocks B. subtilis Sfp PPTase activity | Q9F4F7 | Biochemical Sfp PPTase activity, qHTS | Potency, µM, inactives show largest response in the series, negative = inhibition, usual class: inhibitors | 3.5% of 310,000 active | AID 1490;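 also: the enzyme is Sfp with the accession as filed and its product quenches rhodamine fluorescence; 0% = enzyme reaction without inhibitor and -100% = no enzyme wells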
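Compounds were incubated with enzyme (final 15 nM) for 15 min at room temperature before substrate addition started the reaction. Fluorescence at 525 nm excitation, 598 nm emission was recorded immediately and after 30 minutes.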
RORgamma inh: ROR gamma (mouse) transcription inhibition | P51450 | Drosophila S2 Gal4-RORgamma UAS-luciferase reporter, 20 h | Potency, µM (top dose mostly 53.6 µM), without a hit: at the top dose activity change, negative = inhibition, actives largely listed as inhibitors | 5.4% of 310,000 active; also: % is scaled to controls: 0 for no effect and ±100 for the full control effect; nearly all actives have a fitted effect of over 60% in size
Target sequence (P51450 whole entry, looked up, the tested form may be a part): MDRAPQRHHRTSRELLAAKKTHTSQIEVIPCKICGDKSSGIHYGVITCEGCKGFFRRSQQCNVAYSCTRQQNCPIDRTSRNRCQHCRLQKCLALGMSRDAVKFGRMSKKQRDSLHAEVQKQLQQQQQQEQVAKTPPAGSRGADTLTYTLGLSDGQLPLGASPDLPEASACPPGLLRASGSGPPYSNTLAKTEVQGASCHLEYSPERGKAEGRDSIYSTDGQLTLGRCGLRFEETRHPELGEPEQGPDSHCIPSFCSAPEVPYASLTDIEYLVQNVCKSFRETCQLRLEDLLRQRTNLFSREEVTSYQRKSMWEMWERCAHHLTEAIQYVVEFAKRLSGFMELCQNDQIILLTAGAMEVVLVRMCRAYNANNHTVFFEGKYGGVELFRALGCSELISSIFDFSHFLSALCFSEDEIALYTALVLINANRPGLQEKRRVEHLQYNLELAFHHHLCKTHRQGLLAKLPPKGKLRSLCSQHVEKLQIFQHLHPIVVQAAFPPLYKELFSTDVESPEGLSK
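Drosophila S2 cells stably expressing Gal4-DBD/mouse RORγ fusion under metallothionein promoter plus UAS-luciferase; compound 1 h, then 700 uM CuSO4 induction for 20 h at ambient temperature; inhibition read as reduced luminescence.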
ClpP mod: qHTS Assay for Activators of ClpP. Potency, µM (series often up to 57.5 µM), inactives show at the highest dose activity change, negative = active. purified B. subtilis ClpP, FRET peptide cleavage, 20 min. AID 651965, 2013. ATP-dependent Clp protease proteolytic subunit (Bacillus subtilis (strain 168)), P80244. 1.9% of 340,000 active; active = well fitted falling curve with a large enough effect; inconclusive = small, poorly fitted or top-dose-only effect; inactive = no such curve, though single readings can be large or run the other way; also: the source files actives as falling curves though it sought activators and does not explain the sign; nearly all actives have a fitted effect of over 65% in size
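Buffer: 100 mM Tris/HCl pH8, 100 mM KCl, 0.05% low protease BSA, 2.5% glycerol, 0.01% Tween-20. ClpP 10 microg/mL final; 20 min RT; delta FRET normalized to ADEP and DMSO controls.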
Starred values were filed as active, the others as inactive; u = inconclusive; x = not tested or not shown; ! = repeats disagree; [ ] = another dose, or the depositor's remark. Unless noted, calls follow the shape of the dose curve; as a rule, active = well fitted curve in the direction sought with a large enough effect; inconclusive = small, poorly fitted or top-dose-only effect, or another doubt; inactive = no such curve, though single readings can be large; an effect the other way counts as inactive or inconclusive. Potency is read from the fitted curve at half-maximal effect.

SMILES	Gal4-VP16 FLuc	Epigenetic derep	PINK1 expr mod	Sfp PPTase inh	RORgamma inh	ClpP mod
NC(=S)N=Nc1ccc(NN=C(N)N)cc1	3%	x	-1%	0.56µM*	u	1%
Nc1c(S(=O)(=O)c2ccccc2)c2nc3ccccc3nc2n1CCN1CCOCC1	3%	0%	3%	4%	18%	4%
COCCCNc1ncnc2c1cnn2-c1ccc(F)cc1	x	6%	6%	x	x	5%
Clc1ccc(-c2cn3cc(Cl)ccc3n2)cc1	13µM*	x	1%	9%	10µM*	u
CCC1CN(CCNC(=O)c2scc3c2OCCO3)Cc2cc(OC)ccc2O1 (centres undefined)	x	x	0%	x	x	x
N#Cc1ccc(NC(=O)Nc2ccc(Oc3ccc(NC(=O)Nc4ccc(C#N)cc4)cc3)cc2)cc1	13µM*	4%	45µM*	23%	u	x
Cc1cc(C)n(CCC(=O)N/N=C/c2ccc(O)cc2O)n1	-10%	1%	-3%	15%	u	-2%
Cc1ccc(OCCNC(=O)/C=C/c2ccccc2)cc1C	-5%	-1%	-2%	-4%	0%	2%
